Assay outcomes as filed in PubChem BioAssay.
Rows were chosen to be rich in hits. Some 9.2% of all compounds tested hit in one or more screens of this group.
FLuc counter: inhibits or activates purified firefly luciferase, miR-21 counter-screen. Potency, µM (titrated, usually from 57.5 µM), inactives show at the top dose activity change, negative = inhibition, usual class: inhibitors. 360,000 compounds, 6.9% hits. purified FLuc, Km substrates, luminescence inhibition. P08659;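 note: plate controls were vehicle for no effect and reference inhibitor for full effect; nearly all actives have a fitted effect of over 55% in size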
Target sequence (P08659 whole entry, looked up): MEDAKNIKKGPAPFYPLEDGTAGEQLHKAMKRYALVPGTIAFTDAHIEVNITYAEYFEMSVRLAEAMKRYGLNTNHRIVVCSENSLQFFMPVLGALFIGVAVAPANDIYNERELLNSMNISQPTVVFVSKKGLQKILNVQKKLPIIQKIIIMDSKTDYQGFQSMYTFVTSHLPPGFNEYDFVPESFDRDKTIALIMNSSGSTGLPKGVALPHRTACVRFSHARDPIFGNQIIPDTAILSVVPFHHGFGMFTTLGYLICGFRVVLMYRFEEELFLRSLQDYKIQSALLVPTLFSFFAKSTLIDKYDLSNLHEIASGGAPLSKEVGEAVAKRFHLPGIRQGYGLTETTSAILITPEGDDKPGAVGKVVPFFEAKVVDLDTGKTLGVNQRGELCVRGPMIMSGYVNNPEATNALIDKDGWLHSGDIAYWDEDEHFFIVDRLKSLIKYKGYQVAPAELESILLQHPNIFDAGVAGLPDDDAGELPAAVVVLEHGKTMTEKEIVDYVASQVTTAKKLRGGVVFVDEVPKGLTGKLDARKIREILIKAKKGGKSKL
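Purified P. pyralis luciferase, 10 nM final, with Km-level 10 uM D-luciferin and 10 uM ATP in 50 mM Tris acetate pH 7.5, 10 mM Mg acetate, 0.01% Tween-20, 0.05% BSA; 6-point qHTS titration about 60 µM downward; luminescence read.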
ELG1 genotoxic: genotoxicity induction in ELG1-luciferase HEK293T cells | HEK293T ELG1-luciferase reporter, luminescence, 16 h | Potency, µM (doses to about 46 µM), inactives show at the top dose activity change, positive = activation, actives largely listed as activators | 330,000 compounds, 1.3% hits | AID 504466; note: % of control where 0% means no effect; nearly all actives have a fitted effect of over 60% in size
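Reporter readout depends on ELG1 protein level, which increases with genetic stress. After 16 hr compound exposure at 37 °C, luciferase activity was quantified using ONE-Glo.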
ELG1 DNA repair: ELG1-dependent DNA repair inhibition. HEK293T ELG1-luciferase reporter, luminescence, 16 h; DNA damage induced by 5-fluorouridine. Potency, µM (top dose mostly 46.1 µM), for inactives: at the top dose activity change, negative = inhibition, hits mostly inhibitors. 330,000 compounds, 2.3% hits; note: % is set by controls: 0 for no effect and ±100 for the full control effect; nearly all actives have a fitted effect of over 55% in size
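DMSO vehicle served as the neutral condition. Each well held 2,000 cells given 5-fluorouridine plus compound; after 16 hr at 37 °C/5% CO2, ONE-Glo was added and luciferase measured 30 min later.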
NPC1 prom act: NPC1 promoter activation; Huh7 NPC1 promoter luciferase reporter, 24 h; 320,000 compounds, 2.4% hits; AID 485313; Potency, µM (top dose mostly 9.22 µM), for inactives: top-dose activation, usual class: activators; note: % of control where 0% means no effect; nearly all actives have a fitted effect of over 60% in size
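Stably transfected Huh7 (NPC1 promoter→luciferase), 1500 cells/well in Opti-MEM + 10% FBS, 2 h settle, then compound 24 h at 37 °C. Luminescence after 10 min with Amplite reagent.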
Rab9 prom act: Rab9 promoter activation; 320,000 compounds, 2.8% hits; AID 485297; Potency, µM (titrated, usually from 9.22 µM), for inactives: top-dose activation, negative = inhibition, actives largely listed as activators; Huh7 Rab9 promoter-luciferase reporter, luminescence, 24 h; note: % of control where 0% means no effect; nearly all actives have a fitted effect of over 60% in size
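Rab9 promoter-driven luciferase in stably transfected Huh7 cells; 1500 cells/well rested 2 h, exposed to compound in DMSO for 24 h at 37 °C, 5% CO2. Luminescence read 10 min after adding luciferase reagent at ambient temperature.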
SMN2 splice enh: enhancers of SMN2 splice variant expression. HEK293 SMN2-luciferase splicing reporter, luminescence, 30-36 h. Potency, µM (titrated, usually from 46.1 µM), without a hit: at the top dose activity change, positive = activation, most hits filed as activators. 210,000 compounds, 2.8% hits. AID 1458; note: % of control where 0% means no effect; nearly all actives have a fitted effect of over 55% in size
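qHTS luciferase splicing reporter: luminescence rises when SMN2 exon 7 is included in transfected HEK293 cells. Compound exposure lasted 30-36 h at 37C, with 4.5 mM final sodium butyrate as control, followed by a ONE-Glo read.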
Active calls of the source: *. Calls come from the whole dose curve; as a rule, active = well fitted curve in the direction sought with a large enough effect; inconclusive = small, poorly fitted or top-dose-only effect, or another doubt; inactive = no such curve, though single readings can be large; an effect the other way counts as inactive or inconclusive. Potency is the fitted concentration of half-maximal effect.

`Cc1nnc2ccc(-c3ccc(NS(=O)(=O)c4ccccc4F)cc3)nn12` gave FLuc counter 1%, ELG1 genotoxic 21µM*, ELG1 DNA repair inconclusive, NPC1 prom act -6% and Rab9 prom act -5%.
O=C(Nc1ccccc1)OCCNC(=O)c1cccc(Cl)c1 was read as FLuc counter 21µM*, ELG1 genotoxic 15%, ELG1 DNA repair -6%, NPC1 prom act 6%, Rab9 prom act -3% and SMN2 splice enh -21%.
`S=C(c1ccc(-c2ccccc2Cl)o1)N1CCOCC1` gave FLuc counter 11µM*, ELG1 genotoxic 13µM*, ELG1 DNA repair inconclusive, NPC1 prom act inconclusive, Rab9 prom act inconclusive and SMN2 splice enh 32µM*.
CCC(=O)Oc1ccc(/C=C(\C#N)c2nc3ccccc3[nH]2)cc1OC was read as FLuc counter 2.7µM* and SMN2 splice enh inconclusive.
CCNC(=O)c1c2c(nc3ccccc13)C(=O)N(C1CCCCC1)C2 was read as FLuc counter -3%.
For COc1ccc(C)cc1S(=O)(=O)Nc1cccnc1 the results were FLuc counter -3%, ELG1 genotoxic 1%, ELG1 DNA repair 0%, NPC1 prom act 8%, Rab9 prom act 12% and SMN2 splice enh 0%.
Screening Cc1cc(C(=O)N/N=C/c2ccc[nH]2)no1 returned FLuc counter -19%, ELG1 genotoxic 1%, ELG1 DNA repair inconclusive, NPC1 prom act 2%, Rab9 prom act 11% and SMN2 splice enh 15%.
Screening CCCCc1c(C)nc2ccc(Br)cc2c1SCCC#N returned FLuc counter 0%, ELG1 genotoxic -15%, ELG1 DNA repair 18µM*, NPC1 prom act -2%, Rab9 prom act -1% and SMN2 splice enh -29%.
Screening c1ccc(-c2csc(Nc3ccccn3)n2)cc1 returned FLuc counter 1.3µM*, ELG1 genotoxic 2.9µM*, ELG1 DNA repair inconclusive, NPC1 prom act 2.2µM* and Rab9 prom act 1.3µM*.
Screening Cc1cccc(N=Nc2c(N)n[nH]c2N)c1 returned FLuc counter inconclusive, ELG1 genotoxic 13%, ELG1 DNA repair inconclusive, NPC1 prom act 13% and Rab9 prom act 22%.
For COc1ccccc1C(=O)NNC(=O)c1cccc([N+](=O)[O-])c1 the results were FLuc counter 19µM*, ELG1 genotoxic inconclusive, ELG1 DNA repair inconclusive, NPC1 prom act 11%, Rab9 prom act inconclusive and SMN2 splice enh inconclusive.
`O=c1c2ccccc2nc(/C=C/c2ccc(Cl)cc2)n1CCO` gave FLuc counter -4%, ELG1 genotoxic 2%, ELG1 DNA repair -13%, NPC1 prom act -3% and Rab9 prom act -1%.
Cc1cc(C2=CC(=O)C[C@H](c3ccc4c(c3)OCO4)C2)ccc1F was read as FLuc counter -6%, ELG1 genotoxic 1%, ELG1 DNA repair inconclusive, NPC1 prom act 1% and Rab9 prom act -3%.
For CCCCOC(=O)c1ccc(NC(=O)C(=O)CC(=O)c2ccc(OC)cc2)cc1 the results were FLuc counter -2%, ELG1 genotoxic -2%, ELG1 DNA repair -20%, NPC1 prom act -3% and Rab9 prom act -2%.
`O=[N+]([O-])c1cccc(/C=N/Nc2nc(NCc3ccccc3)nc(N3CCOCC3)n2)c1O` gave FLuc counter 17µM*, ELG1 genotoxic -15%, ELG1 DNA repair 21µM*, NPC1 prom act -4% and Rab9 prom act -6%.
For CSc1ccccc1NC(=O)c1ccc(N2CCCC2=O)cc1 the results were FLuc counter 15µM*, ELG1 genotoxic inconclusive, ELG1 DNA repair inconclusive, NPC1 prom act inconclusive and Rab9 prom act inconclusive.
Screening N/C(=N\OC(=O)Nc1ccccc1)c1ncc(C(F)(F)F)cc1Cl returned FLuc counter 12µM*, ELG1 genotoxic 23µM*, ELG1 DNA repair inconclusive, NPC1 prom act 24%, Rab9 prom act inconclusive and SMN2 splice enh 55%.
Screening CN(C(=O)c1ccc(NC(=O)Cc2cccc(NC(=O)C3CCN(C(=O)C4CCCCC4)CC3)c2)cc1)C1CCCC1 returned FLuc counter -2%, ELG1 genotoxic 1%, ELG1 DNA repair -24%, NPC1 prom act 1% and Rab9 prom act -10%.
`COc1ccc(N2CCN(C(=O)c3cc4ccccc4o3)CC2)cc1` gave FLuc counter -1%, ELG1 genotoxic 6%, ELG1 DNA repair 0%, NPC1 prom act 10% and Rab9 prom act -5%.
`S=C(NCCc1ccccn1)NC1CCCCC1` gave FLuc counter inconclusive, ELG1 genotoxic inconclusive, ELG1 DNA repair inconclusive, NPC1 prom act inconclusive, Rab9 prom act inconclusive and SMN2 splice enh 11µM*.
`CCOC(=O)c1sc(/N=C/c2c(O)ccc3ccccc23)cc1C` gave FLuc counter 19µM*, ELG1 genotoxic 0%, ELG1 DNA repair inconclusive, NPC1 prom act 3%, Rab9 prom act 2% and SMN2 splice enh -34%.
CCN(C[C@H]1N[C@@](Cc2ccccc2)(C(=O)OC)[C@H]2C(=O)N(Cc3ccccc3)C(=O)[C@@H]12)S(=O)(=O)c1ccc(C(C)(C)C)cc1 was read as ELG1 genotoxic 1% and ELG1 DNA repair 11%.
For O=C(Nc1ccc([N+](=O)[O-])cc1)Nc1ccon1 the results were FLuc counter 1%, ELG1 genotoxic -3%, ELG1 DNA repair 3%, NPC1 prom act -12% and Rab9 prom act -16%.
For C=CCOc1ccc(CN(C)C(=O)c2ccc(CNS(=O)(=O)c3ccc(C)c(C)c3)cc2)cc1 the results were FLuc counter 4%, ELG1 genotoxic -1%, ELG1 DNA repair -26%, NPC1 prom act -13% and Rab9 prom act -16%.
CC(C)CC(=O)Nc1cccc(-c2cn3cccnc3n2)c1 was read as FLuc counter 24µM*.
For COc1ccc(CCC(=O)NC2CC(=O)N(c3ccc(F)cc3)C2)cc1 (stereo not given) the results were FLuc counter -6%.
COC(=O)c1ccccc1NC(=S)NC(=O)c1ccc2c(c1)OCO2 was read as FLuc counter -19%, ELG1 genotoxic 10%, ELG1 DNA repair 20%, NPC1 prom act -2% and Rab9 prom act -3%.
CC(=O)c1ccc(NC(=O)c2cccs2)cc1 was read as FLuc counter 15µM*, ELG1 genotoxic 16µM*, ELG1 DNA repair inconclusive, NPC1 prom act 2.8µM*, Rab9 prom act 2.2µM* and SMN2 splice enh 10µM*.
For COC(=O)Cc1ccc(NC(=S)NNC(=O)c2ccccc2Br)cc1 the results were FLuc counter -1%, ELG1 genotoxic 0%, ELG1 DNA repair 5%, NPC1 prom act -2%, Rab9 prom act -1% and SMN2 splice enh -10%.
